The full ranking holds about 68,000 sequences; the median of “fluorescence intensity (a.u.)” is about 9,100, and the highest 2% start at about 16,000. Many of the other results were omitted from the sample, so the highest values are more common in it than they were.
Molecular target: OsWRKY34 (Oryza sativa, UniProt Q0JBA9 1-250)
Experiment: protein-binding microarray (RPBM); PBS, 2% BSA, 51.3 ng/ul salmon testes DNA, 50 uM zinc acetate, 200 nM TF, 25 C, 1 h; high values mean tight binding
Conditions: protein: recombinant; tags: N-terminal polyhistidine and DsRed monomer fusion (pET32a); label: CyDye5-dUTP incorporated in the synthesized complementary strand; 3' TTTTT single-stranded linker to array surface; dsDNA, one strand shown
Summary of the method: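 The binding signal is fluorescence intensity per array feature (arbitrary units). Readings came from an Axon 4000B scanner after a washed, 2% BSA-blocked, double-stranded custom Agilent array had been incubated for 1 h at 25 °C with 200 nM protein and 50 µM zinc acetate. The protein was a Ni–NTA-purified transcription factor fused N-terminally to polyhistidine and DsRed, expressed in E. coli BL21-CodonPlus.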

OsWRKY34, sequence (Q0JBA9 entry or part of it): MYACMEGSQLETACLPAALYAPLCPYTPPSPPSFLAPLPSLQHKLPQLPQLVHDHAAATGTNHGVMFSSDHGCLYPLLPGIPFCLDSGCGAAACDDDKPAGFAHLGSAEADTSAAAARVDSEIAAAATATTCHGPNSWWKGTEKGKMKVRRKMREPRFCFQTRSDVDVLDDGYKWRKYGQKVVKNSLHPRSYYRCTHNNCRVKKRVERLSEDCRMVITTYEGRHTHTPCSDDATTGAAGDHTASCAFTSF

Sequence	binding signal
CGCCAACTCAACGCTGAAGCCGCTGCCTCACCATCTCGTCCGGAGTCACCTAGTGCAG	8780 fluorescence intensity (a.u.)
CTCCGACGACCCCACCGTGCCCACCCCGACCGCCGTCTCGCGGAGTCACCTAGTGCAG	9650 fluorescence intensity (a.u.)
GGTGCTCCGCCTCCCGGGGCAGGGTTTCAAGAGGGTGGGTCGGAGTCACCTAGTGCAG	10700 fluorescence intensity (a.u.)
TCTCCTCTTCTTTTTCTTCCTTCCTTTTACTCGCTCGCTCCGGAGTCACCTAGTGCAG	9930 fluorescence intensity (a.u.)
AACGCTATTTATTTTTTAAACATGTTTGATCGTTCGTCTTCGGAGTCACCTAGTGCAG	10200 fluorescence intensity (a.u.)
GCCTATTTTTTCGTACGGAGTTGGCTTGTAGTAGTTGCATCGGAGTCACCTAGTGCAG	8950 fluorescence intensity (a.u.)
CTTCGTCTCCGCTCCTCTCCGCCGCCTCGTCTCGTCGCCTCGGAGTCACCTAGTGCAG	8430 fluorescence intensity (a.u.)
CCTCCTAGTTCCCTCGGCATGCAGACGATCTGCCAGTTTACGGAGTCACCTAGTGCAG	11700 fluorescence intensity (a.u.)
ATCACCGTCCCCGCTGCCGCCACCCGCCACTGCCGCAGCGCGGAGTCACCTAGTGCAG	10800 fluorescence intensity (a.u.)
CATGGCCTAGTTGGGGTGTTGCGTATGTAATTTATCTGTCCGGAGTCACCTAGTGCAG	8100 fluorescence intensity (a.u.)
CTCAGCTTCCGTTATTACCTCTGCGCACAAGTTACCGGGCCGGAGTCACCTAGTGCAG	8720 fluorescence intensity (a.u.)
TGGCGTGGTCTCGTCTCTTCGTCTTCGGGTGTGCTCACCGCGGAGTCACCTAGTGCAG	9650 fluorescence intensity (a.u.)
GATCCTCTGTTTTATCTACGCGTTCCTATCAAATTCCTTTCGGAGTCACCTAGTGCAG	16800 fluorescence intensity (a.u.)
TTTTTGGGTTGGGTTGGGGACGCGCTGTTTCGACGTGGGGCGGAGTCACCTAGTGCAG	19000 fluorescence intensity (a.u.)
CTCGTGGTCAAATCTGAATATCCGATACTTCCGTTTCAAACGGAGTCACCTAGTGCAG	8300 fluorescence intensity (a.u.)
TACTCCCTTCTTCCTTAGATGTTTGACACCGTTGACTTTTCGGAGTCACCTAGTGCAG	16900 fluorescence intensity (a.u.)
TCTTCGTCGACACCACCCCAGCCGGTGTCCCCACGCGCTCCGGAGTCACCTAGTGCAG	10100 fluorescence intensity (a.u.)
GAAGCTTCGGGAGTGGTGGTGGGTTGCGGCCGTGCGGCTCCGGAGTCACCTAGTGCAG	10900 fluorescence intensity (a.u.)
CCTCCGCTTCTTCGCCGCCGCCGCCATCCCGCCCTAGCGACGGAGTCACCTAGTGCAG	9070 fluorescence intensity (a.u.)
AGTTGAGGGATCCGTTGTATCTGGTTTTGCGGTTGAAGGACGGAGTCACCTAGTGCAG	8570 fluorescence intensity (a.u.)
CCCACGCAGATCTCCGCTTTTTCCCGGCGGCAACCACGCCCGGAGTCACCTAGTGCAG	10200 fluorescence intensity (a.u.)

Sequence	binding signal
TATTCGATTTTGGGTGGTGGTTGTTAAGTTGGCATTTGCACGGAGTCACCTAGTGCAG	18300 fluorescence intensity (a.u.)
AATATTTTTTTGAGGTTTTTTGTTGCGTTTAAAATTCAAACGGAGTCACCTAGTGCAG	8110 fluorescence intensity (a.u.)
CAACGAGGAGCGATGCATATCTAGCAGTTTTGTTTTTCATCGGAGTCACCTAGTGCAG	8420 fluorescence intensity (a.u.)
GCGGTTGGGTTTGTGTGGTTTTTTTTGAAGGCGGAGTTGTCGGAGTCACCTAGTGCAG	12100 fluorescence intensity (a.u.)
TTACACGCCTAATCATCGAAAACCTAATCTTATGCTTTCTCGGAGTCACCTAGTGCAG	8790 fluorescence intensity (a.u.)
CTCACTTGACCGTGAACAGCACTCACTTGATTTGTACTTTCGGAGTCACCTAGTGCAG	10000 fluorescence intensity (a.u.)
TCTCGCTCGTTTTACCGCAGCATTTTGTTGTTGCTCTAGCCGGAGTCACCTAGTGCAG	8620 fluorescence intensity (a.u.)
TCCCTCTCTCTCTCTCTCTTCGTTTCCGCGCGCGCGCGCGCGGAGTCACCTAGTGCAG	9340 fluorescence intensity (a.u.)
CGTCTCGTGTCTTCTCGTCTCGACCCATCCATCCATCCCACGGAGTCACCTAGTGCAG	8570 fluorescence intensity (a.u.)
CACCGTGTCGCTCTCTCTCGTCGTCTCCGCCTCCGGCTTCCGGAGTCACCTAGTGCAG	19600 fluorescence intensity (a.u.)
GTTTATCTCTATCTTTTTTTCATCTTCTCTCTATATATATCGGAGTCACCTAGTGCAG	11000 fluorescence intensity (a.u.)
TTTTAATGTATGACGCCGTTGACTTTTTATACGTTTGACCCGGAGTCACCTAGTGCAG	32200 fluorescence intensity (a.u.)
GACTGATTTGTTTTTTTTTTCTCCCGGTTTTTTCGACGGACGGAGTCACCTAGTGCAG	9270 fluorescence intensity (a.u.)
CGAGTCGAGCTTTTCTTTCTTTGGTTGGTTGGTTGGTGTTCGGAGTCACCTAGTGCAG	19600 fluorescence intensity (a.u.)
TCGCCATCGATCGATCGTCTCAACCTCAACCACATTATTGCGGAGTCACCTAGTGCAG	8550 fluorescence intensity (a.u.)
CAAAATCCTTTTTCTTTTTTTCATTTTTTCTGTGCTTTTTCGGAGTCACCTAGTGCAG	8680 fluorescence intensity (a.u.)
GATCTGACCGGATTTTGCGGTGGGGTTTTCTTTTTTGGGTCGGAGTCACCTAGTGCAG	12200 fluorescence intensity (a.u.)
TCATTGCACCTCTCATTTAACAAGGGATATAATAGTTCTTCGGAGTCACCTAGTGCAG	8360 fluorescence intensity (a.u.)
AGTGGGTGGTGGTGGTGGTGGTGGTGCGAGGCCGTCGCTGCGGAGTCACCTAGTGCAG	20500 fluorescence intensity (a.u.)
AAAAAGTCAACGGCGTCATATATTAAAATATGGAGAGAGTCGGAGTCACCTAGTGCAG	8150 fluorescence intensity (a.u.)
TTTTTTTTTTTTGTTGGGCTTGTGACTTGTGGGGTGTGCACGGAGTCACCTAGTGCAG	11600 fluorescence intensity (a.u.)
